Data on 52 compounds can be found in PubChem BioAssay AID441 (NMMLSC, 2006).

Among all 24,000 compounds or so, about 70 (0.3%) were called active. This is one part of a sample in which actives are shown more often than they occur. A number with no mark means an inactive call. Cut-off read from the data, not from the text of the source: active = inhibition above about 30%; inconclusive = no clear call, values can overlap the other calls; inactive = below that.

Sequence of N-formyl peptide receptor 2 (Homo sapiens) (P25090 whole entry, looked up): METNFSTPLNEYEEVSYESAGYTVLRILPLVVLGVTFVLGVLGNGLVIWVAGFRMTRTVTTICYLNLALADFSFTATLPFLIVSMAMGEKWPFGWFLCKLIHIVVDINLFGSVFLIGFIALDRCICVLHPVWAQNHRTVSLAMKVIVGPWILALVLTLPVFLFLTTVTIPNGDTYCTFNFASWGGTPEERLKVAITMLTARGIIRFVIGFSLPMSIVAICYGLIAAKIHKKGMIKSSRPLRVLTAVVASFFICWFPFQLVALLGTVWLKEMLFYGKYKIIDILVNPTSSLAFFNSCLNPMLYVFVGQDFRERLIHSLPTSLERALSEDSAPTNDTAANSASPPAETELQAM

This experiment addresses N-formyl peptide receptor 2 (Homo sapiens) (UniProt P25090). Put plainly: human FPRL1 ligands by binding competition, primary screen, cell-based, FPR counter-screen, flow cytometry (AID 441).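 Note: 0% = buffer alone and 100% = receptor blocker peptide.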 The settings on record: FPRL1-expressing cells, fluorescent ligand binding inhibition, stronger effect = higher value, concentration not given here. (The purpose of a counterscreen is to sort out artefacts and off-target activity.)
Regarding `COc1ccc(CCNC(=O)c2cc(-c3ccc4c(c3)OCO4)on2)cc1OC`, the inhibition is -0.8%.
With `CCN1CCN(c2ncnc3c2oc2nc(C)c4c(c23)CC(C)(C)OC4)CC1` the figure was 1.2%; with `NC(=O)CCCC1=NS(=O)(=O)c2ccccc2N1`, -3.9%.
With `CCCS(=O)(=O)N1CCC(C(=O)NCCCN(C)Cc2ccccc2)CC1` the figure was -2.9%.
With `COc1cccc(C(CC(=O)NCCN2CCOCC2)NS(=O)(=O)c2ccc(C)cc2)c1OC` (configuration not stated) the figure was 0.8%; with `Cc1cccc(NC(=O)CN2CCCN(S(=O)(=O)c3ccc(Br)s3)CC2)c1`, 6.3%; with `O=c1c2ccccc2[nH]c(=S)n1CCN1CCC(=C(c2ccc(F)cc2)c2ccc(F)cc2)CC1`, -11%.
As for `COc1ccc(N2C(=O)CCC(C(=O)N(C)C3CCCCC3)C2c2ccc(OC)c(OC)c2)cc1` (configuration not stated), the inhibition is -4.6%.
With `CCOC(=O)c1ccc(NC(=O)Cn2nnc(-c3ccc(C)cc3)n2)cc1` the figure was 3.3%; with `Cc1ccccc1-n1nnc2c(=O)oc3ccccc3c21`, -2.1%; with `COc1ccccc1CNC(=O)Cn1cc2c(n1)CCCC2`, -1.9%.
With `CC(=O)c1c(C)[nH]c(C(=O)NCCCN2CCCC2)c1C` the figure was 2.2%; with `O=C(Cc1nn[nH]n1)NCCC1=CCCCC1`, 3.2%.
On to `COc1cc(C2C(C(=O)Nc3ccc(F)cc3)=C(C)Nc3nc(CCCO)nn32)cc(OC)c1OC` (configuration not stated), for which the inhibition is -2.7%.
In the case of `CC1(C)CC(O)C(CCC(O)c2ccccc2)C(C)(C)N1` (configuration not stated) it was 6.7%; in that of `Cc1cc(NC(=O)c2cc(-c3cccs3)on2)nn1Cc1ccc(Cl)cc1`, 2%; in that of `Cc1cc(Nc2ccccc2)n(CCC#N)n1`, 9.1%.
In the case of `O=C(CCSCCc1ccccn1)Nc1nccs1` it was 0.5%; in that of `COc1ccc(CC(NC(C)=O)C(=O)NC2CCN(C(=O)Nc3ccc(C#N)cc3)CC2)cc1OC` (configuration not stated), 17.9%; in that of `COc1ccc(Cc2nnc(NC(=O)Cc3cccs3)s2)cc1`, -1.5%.
In the case of `Cc1cccc(N2C(=O)SC(N(CC(=O)O)c3cccc(C)c3)C2=O)c1` (configuration not stated) it was 0.6%; in that of `O=C1CCc2cc(S(=O)(=O)N3CCC(C(=O)NCc4ccccc4Cl)CC3)ccc2N1`, -0.3%; in that of `CCOc1ccc(C2C(C(=O)NC)=C(C)Nc3nc4ccccc4n32)cc1OC` (configuration not stated), -2.9%.
On to `O=C(NCc1ccco1)C1CCCN(S(=O)(=O)c2cnc[nH]2)C1` (configuration not stated), for which the inhibition was 0.2%.
As to `COc1ccc(-c2nnc(SCC(=O)NC3CCCCC3)o2)cc1OC`, the inhibition is 2.7%.
For the compound `Cc1nnc(SCC(=O)N(C(C)C)C(C)C)nc1C`, the inhibition was -5.7%.
In the case of `CCOc1ccc(-c2nnn(CC(=O)N3CCN(c4ccc(F)cc4)CC3)n2)cc1OCC` it was -1.6%; in that of `CC(=O)NC1CC2CCCC(C1)N2CC(=O)Nc1ccccc1` (configuration not stated), 2.2%; in that of `COC(=O)c1cn(C)c2ccc(S(=O)(=O)N3CC(C)CC(C)C3)cc2c1=O` (configuration not stated), 8.5%.
With `Cc1cccc(N2CCN(C(=O)c3cc4c(=O)[nH]c5ccccc5c4n3C)CC2)c1C`, the inhibition was -5%.
On to `CCn1cc(C(=O)NC2CCCCCC2)c(=O)c2cc(S(=O)(=O)N3CCCCC3)ccc21`, for which the inhibition is -5.2%.
With `COCCCN1C(=O)C(=O)/C(=C(/O)c2ccc3c(c2)CC(C)O3)C1c1cccnc1` (configuration not stated) the figure was 28.3%; with `COCCN1C(=O)c2oc3c(C)cc(C)cc3c(=O)c2C1c1cccc(O)c1` (configuration not stated), -10.9%; with `CC(=O)Nc1cc(C(=O)O)ccc1S(=O)(=O)c1ccc(Cl)cc1`, -2.1%.
In the case of `C=CCNC(=O)CSc1nc2sc(C)c(C)c2c(=O)[nH]1` it was -8.9%.
In the case of `CCOc1ccccc1NC(=O)c1cc(S(=O)(=O)N2CCC3(CC2)OCCO3)ccc1F` it was -14.8%; in that of `Cc1ccccc1CSc1nnc(Cn2c(=O)sc3ccccc32)n1C`, 5.5%; in that of `CCN(CC)C(=O)CCC(=O)Nc1ccc(C(=O)OC)cc1`, 4.2%.
On to `COC(=O)c1ccc(CN(c2ccccc2OC)S(=O)(=O)c2cccs2)o1`, for which the inhibition is -4.4%.
In the case of `COc1ccccc1N1CCN(c2nc3ccccc3n3nnnc23)CC1` it was -3.6%.
For the compound `COc1cccc(-c2nc3n(n2)C(c2ccccc2Cl)C(C(N)=O)=C(C)N3)c1` (configuration not stated), the inhibition is -2.8%.
With `CCCS(=O)(=O)N1CCCC(C(=O)NCCN2CCCCC2C)C1` (configuration not stated), the inhibition is 3.4%.
In the case of `COCCCNC(=O)c1ccc2c(c1)ncn2-c1ccccc1OC` it was 0.4%.
With `Cn1c(=O)c2[nH]c(NCC3CCCO3)nc2n(-c2ccccc2)c1=O` (configuration not stated) the figure was -0.4%.
In the case of `CCOC(=O)N1CCC(NC(=O)Cn2cc3c(n2)CCCCC3)CC1` it was 0.2%.
Regarding `COc1cccc(Nc2nnc(SCC(=O)N3CC(C)OC(C)C3)s2)c1` (configuration not stated), the inhibition is -0.3%.
In the case of `c1cc(-c2nn[nH]n2)ccc1CN1CCCCC1` it was -4.3%.
On to `COC(=O)C1=C(C)Nc2ncnn2C1c1ccco1` (configuration not stated), for which the inhibition is 0.6%.
With `O=C(CCN1C(=O)c2ccccc2C1=O)NCCN1CCOCC1` the figure was 3.1%; with `CCCn1cc(SCC(N)=O)c2ccccc21`, 0.9%; with `C/C(N)=C(\C#N)C(=O)NCCc1ccccn1`, -4.6%.
On to `CCCCOC(=O)Nc1nccs1`, for which the inhibition is -2.9%.

What is called inhibition is the change of the read-out against control, counted positive when it falls.
